Bioassay records (PubChem)
HT1080 IDH1KD tx – kills HT-1080 cells with IDH1 knockdown; HT-1080 IDH1 knockdown viability, ATP luminescence, 48 h; Potency, µM (series often up to 46.1 µM), for the others: at the highest dose activity, negative = toxicity, usual class: cytotoxic; 360,000 compounds, 2% hits;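 note: 0% = DMSO wells and -100% = cell-free medium wells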
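HT-1080-IDH1KD cells (IDH1 knocked down), 750/well in RPMI with 5% FBS, treated with compound 48 h at 37 degrees C. Viability by CellTiter-Glo luminescence, normalised to DMSO and no-cell wells; concentration-response curves classed.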
KB-V1 cytotox – KB-V1 MDR subline cytotoxicity | KB-V1 MDR cells viability, CellTiter-Glo, 72 h | Potency, µM (doses to about 46.1 µM), usual class: cytotoxic | 400,000 compounds, 3.4% hits | AID 1347076; note: % is set by controls: 0 for no effect and ±100 for the full control effect; nearly all actives have a fitted effect of over 60% in size
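Compound-treated KB-V1 multidrug-resistant cells, 72 h, 37 degrees C; viability by CellTiter-Glo. Fitted qHTS curves give the values.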
HT1080NT lethal – kills 2HG-producing HT-1080-NT fibrosarcoma cells; 360,000 compounds, 1.6% hits; AID 686970; Potency, µM (series often up to 46.1 µM), for inactives: at the highest dose activity, negative = less viability, usual class: cytotoxic; HT-1080-NT fibrosarcoma viability, CellTiter-Glo ATP luminescence, 48 h;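 note: NT is the 2HG producing partner of a matched IDH1 knockdown line; 0% = DMSO-treated cells and -100% = media-only wells without cells; nearly all actives have a fitted effect of over 55% in size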
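A 48-hour cytotoxicity screen used HT-1080-NT cells plated 2 hours before compound delivery. ATP-based CellTiter-Glo luminescence measured viability, normalized to DMSO and no-cell controls.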
MCF10A rerep – induces DNA re-replication in MCF 10a normal breast cells. MCF 10A DNA re-replication, Hoechst nuclear intensity, 48 h. Potency, µM (top dose mostly 46.1 µM), inactives show at the top dose activity, positive = re-replication, actives largely listed as activators. 350,000 compounds, 2.9% hits; note: % of control where 0% means no effect; nearly all actives have a fitted effect of over 50% in size
KB-3-1 tox – KB-3-1 parental cell cytotoxicity. Potency, µM (top dose mostly 46.1 µM), most hits filed as cytotoxic. KB-3-1 viability, CellTiter-Glo ATP luminescence, 72 h. AID 1347075. 400,000 compounds, 1.4% hits; note: % is set by controls: 0 for no effect and ±100 for the full control effect; nearly all actives have a fitted effect of over 60% in size
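KB-3-1 cells, DMEM (no phenol red) + 10% FBS; compound by pin transfer, 72 h, 37 °C. Readout: CellTiter-Glo luminescence after 10 min. Data normalized, curve-fitted.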
SW480 rerep – DNA re-replication induction in SW480 cells; SW480 DNA re-replication, Hoechst DNA content imaging, 48 h; Potency, µM (highest dose often 46.1 µM), for the others: at the top dose re-replication activation, most hits filed as activators; 340,000 compounds, 1.8% hits; AID 624297; note: % of control where 0% means no effect; nearly all actives have a fitted effect of over 55% in size
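Hoechst fluorescence of nuclei (405 nm excitation, 500-530 nm emission) measured by plate-scanning imager after 48 hr compound exposure at 37 C; re-replication scored as increased number of nuclei with elevated intensity.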
* hit, by the source's call; i = inactive; ? = inconclusive; . = no result shown. Rows were chosen to be rich in hits. Some 8% of all compounds tested hit in one or more screens of this group. Calls come from the whole dose curve; as a rule, active = well fitted curve in the direction sought with a large enough effect; inconclusive = small, poorly fitted or top-dose-only effect, or another doubt; inactive = no such curve, though single readings can be large; an effect the other way counts as inactive or inconclusive. Potency is the fitted concentration of half-maximal effect.

SMILES | HT1080 IDH1KD tx | KB-V1 cytotox | HT1080NT lethal | MCF10A rerep | KB-3-1 tox | SW480 rerep
Cc1ccc(C(=O)N/C(=C\c2ccc(Br)cc2)c2nc(=S)[nH][nH]2)cc1 | ? | i | ? | -2% | i | -3%
Cc1sc2ncn(CC(=O)Nc3c(F)cccc3F)c(=O)c2c1S(=O)(=O)N1CCC(C)CC1 | 5% | i | 25% | 6% | i | -4%
O=C(Cn1c(=O)n(CC(=O)N2CCCCC2)c(=O)c2sccc21)NCc1ccccc1 | 3% | ? | -3% | 1% | i | -3%
COc1ccc(S(=O)(=O)N(C)c2nc3ccccc3n3c(CC(C)C)nnc23)cc1 | -2% | ? | -26% | 12µM* | i | 14%
CCCN1C(=O)S/C(=C\c2ccc(N3CCOCC3)o2)C1=O | ? | ? | ? | 16µM* | ? | 3.7µM*
COc1cnc(-c2ccccn2)nc1Sc1ccccc1 | -18% | i | ? | 7% | i | ?
CCOc1ccccc1-c1nc2c([nH]1)c(=O)n(C)c(=O)n2C | 3% | 10µM* | 5% | 2% | ? | 19%
O=C1N=C(N2CCOCC2)S/C1=C\c1ccc(-c2ccccc2Cl)o1 | 10% | i | 15% | 2.9µM* | i | 13µM*
COc1ccccc1OCc1ccc(C(=O)N2N=C(C(F)F)CC2(O)C(F)F)o1 (stereo not drawn) | 7% | 16µM* | 5% | ? | i | 10%
COC(=O)C1=C(C)Nc2nnnn2C1c1cccnc1 (stereo not drawn) | 0% | i | -1% | 7% | i | 1%
Cc1ccc(-c2cc(-c3ccccc3C)[nH]n2)c(O)c1 | 18µM* | 13µM* | 21µM* | ? | 21µM* | ?
O=C(CCS(=O)(=O)c1ccc(Br)cc1)N1CCN(c2ccc(Cl)cc2)CC1 | 0% | 5.8µM* | 14% | 13% | i | 4%
CCOC(=O)C(CC)Sc1nnc(COc2ccc(C)cc2)n1-c1ccccc1 (stereo not drawn) | -4% | i | -18% | -1% | i | ?
C=CCn1c(=O)c(C(=O)NCCN(CC)CC)c(O)c2ccccc21 | ? | i | -20% | ? | i | 15%
COc1cc(C(=O)N/N=C(\c2ccccc2)c2ccccn2)cc(OC)c1OC | ? | i | ? | 18µM* | ? | ?
COCCN(Cc1ccccc1)C(=O)c1ccc2c(=O)n3c(nc2c1)CCC3 | 9% | i | 17% | 2% | i | -47%
CC(=O)Oc1c(Cl)cc(N(C(C)=O)S(=O)(=O)c2ccccc2)c2ccccc12 | ? | ? | ? | ? | ? | 6.5µM*
CCOC(=O)c1c(C)[nH]c(C(=O)OCC(=O)Nc2sccc2C(N)=O)c1C | -27% | ? | -6% | 21µM* | i | ?
Cc1ccc(Cc2c(-c3ccc(F)cc3)nc3c(Cl)cc(C(F)(F)F)cn23)cc1 | -7% | i | -11% | . | ? | .
O=C(Nc1cccc(-c2nc3ccccc3[nH]2)c1)c1cccc(NC(=O)c2ccco2)c1 | ? | i | ? | ? | ? | 15µM*
Cc1c(C)n(Cc2ccc(Cl)cc2)c2ccc(C(=O)NCCN3CCOCC3)cc12 | ? | i | ? | 12µM* | ? | ?
CCC(=O)NCCNc1ccc([N+](=O)[O-])cn1 | . | . | . | 3% | . | 7%
N=c1c(C(=O)NCCN2CCOCC2)cc2c(=O)n3ccccc3nc2n1CCCN1CCOCC1 | 9% | i | 7% | 0.18µM* | i | 0.65µM*
CCOc1ccc(-c2ccc(SCC(=O)Nc3nnc(CC)s3)nn2)cc1 | 2% | i | 8% | 3% | i | 0%
Cc1ccc(C)c(NC(=O)c2ccc(=O)n(Cc3ccc(F)cc3)c2)c1 | . | i | . | . | i | .
COC(CNC(=O)C1CCN(C(=O)c2cc3oc(C)cc3n2Cc2c(F)cccc2Cl)CC1)OC | -16% | 8.2µM* | 4% | 0% | ? | -37%
